Screens from PubChem.
aSyn UTR act – Activators via SNCA 5'UTR binding, MLPCN; alpha-synuclein 5'UTR reporter, activators screen; activity score, % (tested at 7.5 µM), hits read low; 7.1% of 300,000 active; in the data active = activity score below about -60%
The depositor's hits bear a star. The list is a sample of the results.

What do the screens show for `CSCC(=O)N1CCc2ccc(NC(=O)c3ccccc3Cl)cc2C1`?
aSyn UTR act: -117*

Results for Cc1sc(NC(=O)CN2CCCC2)nc1-c1ccc2c(c1)CCN2C(=O)c1cccc(F)c1 ?
aSyn UTR act: -69*

What do the screens show for `COc1ccc(NC(=O)CSc2nc(SC)ns2)cc1`?
aSyn UTR act: -145*

How did CCCc1ccc(OCc2nc(-c3ccc(NC(=O)c4cccs4)cc3)no2)cc1 do in these assays?
aSyn UTR act: -169*

What do the screens show for `O=C(O)c1ccc(/C=N/N2CCN(c3ccccc3)CC2)cc1`?
aSyn UTR act: -207*

How did O=C(NCc1cccnc1)c1cc(-c2ccccc2)on1 do in these assays?
aSyn UTR act: -89*

What do the screens show for `Clc1cccc(-c2nc(-c3ccccn3)no2)c1`?
aSyn UTR act: 93

How did COc1ccc(/C(C)=N/N2C(=O)c3ccccc3NC2c2ccc(O)c(OC)c2)cc1 (stereo not given) do in these assays?
aSyn UTR act: -66*

What do the screens show for `Cn1ccsc1=NC(=O)c1ccc(S(C)(=O)=O)cc1`?
aSyn UTR act: -62*

How did Cc1ccc(C)c(S(=O)(=O)NC(C)C(=O)Nc2ccc(-c3nc4ccccc4s3)cc2)c1 (stereo not given) do in these assays?
aSyn UTR act: -108*

What do the screens show for `CCN1/C(=C/C=C/C=C/c2sc3ccccc3[n+]2CC)Sc2ccccc21`?
aSyn UTR act: 126

Results for Cc1ccc(C(=O)/C=C/Nc2ccccn2)cc1 ?
aSyn UTR act: 75

Results for O=C(Nc1ccc(N2CCCCC2)cc1)c1cncc(Br)c1 ?
aSyn UTR act: -128*

Results for COc1ccc2cc(C(=O)N3CCN(C)CC3)[nH]c2c1 ?
aSyn UTR act: -154*

Results for CCN(CC)S(=O)(=O)c1ccc2nc(NC(=O)c3ccco3)sc2c1 ?
aSyn UTR act: -63*

Results for Cc1ccccc1/C(N)=N/OC(=O)/C=C/c1ccccc1 ?
aSyn UTR act: -178*

What do the screens show for `Cc1cccc(NC(=O)C2COc3ccccc3O2)c1` (stereo not given)?
aSyn UTR act: -115*

Results for c1cncc(-c2nc3ccccc3s2)c1 ?
aSyn UTR act: -148*

Results for O=C(Cc1cccs1)Nc1nc2c(s1)CCCC2 ?
aSyn UTR act: -97*

Results for Cc1ccc(S(=O)(=O)CCSc2n[nH]c(=O)n2-c2ccc3c(c2)OCCO3)cc1 ?
aSyn UTR act: -72*

Results for C/C(=N\Nc1nc2ccccc2[nH]1)c1ccc2c(c1)OCO2 ?
aSyn UTR act: -124*

What do the screens show for `CN(c1ccc(C(=O)Nc2ccccn2)cc1)S(=O)(=O)c1ccccc1`?
aSyn UTR act: -133*

How did COc1ccc(-n2cnc3cc(N)ccc32)cc1 do in these assays?
aSyn UTR act: -75*

What do the screens show for `CCOc1ccc2nc(NC(=O)c3ccc(OCC4CCCO4)cc3)sc2c1` (stereo not given)?
aSyn UTR act: -99*

How did CCOC(=O)C1(CCc2ccccc2)CCN(C(=O)Cc2nonc2C)CC1 do in these assays?
aSyn UTR act: -78*

Results for COC(=O)c1ccc(NC(=O)Nc2cccc(F)c2)cc1 ?
aSyn UTR act: -206*

Results for CCCCCCCCC/C(=N\O)c1ccccn1 ?
aSyn UTR act: -75*

What do the screens show for `Cc1ccsc1/C=N/Nc1ccc(F)cc1F`?
aSyn UTR act: -176*

Results for NC(=O)c1ccccc1NC(=O)c1ccc2ccccc2c1 ?
aSyn UTR act: -139*

How did Cc1ccnc(NC(=O)CCNC(=O)c2ccc(Cl)cc2)c1 do in these assays?
aSyn UTR act: -110*

Results for Cc1ccc(/C=N/c2sc3c(c2C(N)=O)CCCC3)o1 ?
aSyn UTR act: -114*

Results for COc1cccc(C(=O)NCCn2ccc3ccccc32)c1 ?
aSyn UTR act: -119*

How did Cc1ccc(NC(=O)CSc2nnc(-c3cccs3)o2)cc1S(=O)(=O)N(C)C do in these assays?
aSyn UTR act: -164*

How did CCOC(=O)N/N=C\C=C\c1ccc2c(c1)OCO2 do in these assays?
aSyn UTR act: -121*

How did CC1CCN(Cc2nc(-c3ccccc3)no2)CC1 do in these assays?
aSyn UTR act: -190*

Results for Cc1ccccc1C(=O)Nc1cccc(-c2ccc(N3CCOCC3)nn2)c1 ?
aSyn UTR act: -65*

How did O=C(c1cc([N+](=O)[O-])ccc1N1CCOCC1)N1CCN(c2ccccc2)CC1 do in these assays?
aSyn UTR act: 91

How did c1ccc(-c2noc(-c3ccc4ccccc4c3)n2)nc1 do in these assays?
aSyn UTR act: 113

Results for Oc1c(CN2CCCCC2)cc(Br)c2cccnc12 ?
aSyn UTR act: 112

Results for CC(=O)C1=C(C)NC(SCC(=O)c2ccccc2)=C(C#N)C1c1ccco1 (stereo not given) ?
aSyn UTR act: -162*

What do the screens show for `O=C(NNC(=O)c1ccccc1Br)c1cccc(Cl)c1`?
aSyn UTR act: -92*

What do the screens show for `Nn1c(SCc2ccccc2)nc2c(cnn2-c2ccccc2)c1=O`?
aSyn UTR act: -90*

What do the screens show for `Cc1ccc(C(=O)NCCc2ccccc2)cc1`?
aSyn UTR act: 71

How did Cc1c(C(=O)NCCCN2CCCCC2)oc2ccc3c(c12)C(O)CC1(CCCCC1)O3 (stereo not given) do in these assays?
aSyn UTR act: 76

What do the screens show for `CN(C)C(=O)c1cc(-c2ccccc2)no1`?
aSyn UTR act: -80*

How did COc1ccccc1NC(=O)CSc1ccc(-c2ccc(-n3cccn3)cc2)nn1 do in these assays?
aSyn UTR act: -113*

Results for C=CCc1ccc(OCCOc2cccc3ccc(C)nc23)c(OC)c1 ?
aSyn UTR act: -69*

Results for O=C(CCCOc1ccccc1)N1CCCCC1 ?
aSyn UTR act: 71

Results for Cc1ccc(NC(=O)Nc2ccc3c(c2)C(=O)OC3)cc1Cl ?
aSyn UTR act: -83*

What do the screens show for `CC(C)(C)C(=O)Nc1ccc2oc(-c3cc(F)c(F)cc3Cl)nc2c1`?
aSyn UTR act: -252*

What do the screens show for `c1ccc(-c2nc3nc4ccccc4nc3n2Cc2ccco2)cc1`?
aSyn UTR act: -106*

Results for Clc1ccc(Br)cc1-c1nc(-c2ccncc2)no1 ?
aSyn UTR act: -188*

Results for COc1ccc2nc(Nc3nc4cc5c(cc4s3)OCO5)sc2c1 ?
aSyn UTR act: -123*

What do the screens show for `CCN(CC)S(=O)(=O)c1cccc(C(=O)Nc2ccc(Cl)cn2)c1`?
aSyn UTR act: -76*

What do the screens show for `O=[N+]([O-])c1cc([N+](=O)[O-])c2c(=Nc3ccccc3)n(-c3ccccc3)n(O)c2c1`?
aSyn UTR act: -77*

Results for O=C(Cn1nnc(-c2ccc(OCc3ccccc3F)cc2)n1)N1CCOCC1 ?
aSyn UTR act: -70*

How did COc1ccccc1C(=O)Nc1sc2c(c1C(N)=O)CCCC2 do in these assays?
aSyn UTR act: -83*

What do the screens show for `S=C(NCc1ccccn1)Nc1ccc(Br)cc1Cl`?
aSyn UTR act: -143*

How did NC(=S)N=Nc1c(O)n(Cc2ccc(Br)cc2)c2ccccc12 do in these assays?
aSyn UTR act: 64

How did COc1ccc2[nH]c(C(=O)N/N=C/c3ccccc3OC)cc2c1 do in these assays?
aSyn UTR act: -119*

Results for Cc1ccc(NC(=O)C2OCCc3ccccc32)cc1C (stereo not given) ?
aSyn UTR act: -62*

Results for O=C(Nc1nc(NC(=O)c2ccco2)n(-c2ccccc2)n1)c1ccccc1 ?
aSyn UTR act: 79

How did O=C(NC(=S)Nc1ccc(CN2CCOCC2)cc1)c1ccco1 do in these assays?
aSyn UTR act: -117*

What do the screens show for `CC(=O)Nc1ccc(/C(C)=N\NC(=O)c2ccc(-c3ccccc3)cc2)cc1`?
aSyn UTR act: 96

How did Cc1nc(N)sc1N=Nc1ccccc1C(F)(F)F do in these assays?
aSyn UTR act: -184*

Results for COc1ccc(C(=O)O/N=C(\N)c2ccccc2)cc1OC ?
aSyn UTR act: -180*
